Assay outcomes deposited in PubChem BioAssay by Buhrlage Lab, Dana-Farber Cancer Institute and Novartis Institutes for BioMedical Research (Cambridge, Mass).
Shown are actives, neighbours in structure and some others; about 9.2% of the full set was active somewhere.
USP10 inh: blocks human USP10 ubiquitin-rhodamine cleavage. Q14694. purified USP10, Ub-rhodamine fluorescence, 60 min. inhibition, % at 20 µM. hit rate 1.1% among 47,000
UCHL1 inh: inhibitors of human UCHL1 deubiquitinase | purified UCHL1, Ub-rhodamine cleavage fluorescence | inhibition, % at 20 µM | hit rate 0.2% among 47,000
USP7 block: inhibitors of human USP7 deubiquitinase | Q93009 | purified USP7, Ub-rhodamine cleavage fluorescence | inhibition, % at 20 µM | hit rate 0.3% among 47,000 | AID 1645854
USP17 block: blocks human USP17 ubiquitin-rhodamine cleavage | A8MUK1 | purified USP17, Ub-rhodamine cleavage fluorescence, 3 h | inhibition, % at 50 µM | hit rate 6.5% among 47,000 | AID 1645855
OTUD3 block: inhibitors of human OTUD3 deubiquitinase; Q5T2D3; purified OTUD3, Ub-rhodamine fluorescence, 2 h; inhibition, % at 25 µM; hit rate 0.7% among 47,000; AID 1645858
USP8 inh: human USP8 deubiquitinase inhibition; purified USP8, Ub-rhodamine cleavage fluorescence, 30 min; inhibition, % at 20 µM; hit rate 4.2% among 47,000; AID 1645853
Target sequence (P40818 whole entry, looked up): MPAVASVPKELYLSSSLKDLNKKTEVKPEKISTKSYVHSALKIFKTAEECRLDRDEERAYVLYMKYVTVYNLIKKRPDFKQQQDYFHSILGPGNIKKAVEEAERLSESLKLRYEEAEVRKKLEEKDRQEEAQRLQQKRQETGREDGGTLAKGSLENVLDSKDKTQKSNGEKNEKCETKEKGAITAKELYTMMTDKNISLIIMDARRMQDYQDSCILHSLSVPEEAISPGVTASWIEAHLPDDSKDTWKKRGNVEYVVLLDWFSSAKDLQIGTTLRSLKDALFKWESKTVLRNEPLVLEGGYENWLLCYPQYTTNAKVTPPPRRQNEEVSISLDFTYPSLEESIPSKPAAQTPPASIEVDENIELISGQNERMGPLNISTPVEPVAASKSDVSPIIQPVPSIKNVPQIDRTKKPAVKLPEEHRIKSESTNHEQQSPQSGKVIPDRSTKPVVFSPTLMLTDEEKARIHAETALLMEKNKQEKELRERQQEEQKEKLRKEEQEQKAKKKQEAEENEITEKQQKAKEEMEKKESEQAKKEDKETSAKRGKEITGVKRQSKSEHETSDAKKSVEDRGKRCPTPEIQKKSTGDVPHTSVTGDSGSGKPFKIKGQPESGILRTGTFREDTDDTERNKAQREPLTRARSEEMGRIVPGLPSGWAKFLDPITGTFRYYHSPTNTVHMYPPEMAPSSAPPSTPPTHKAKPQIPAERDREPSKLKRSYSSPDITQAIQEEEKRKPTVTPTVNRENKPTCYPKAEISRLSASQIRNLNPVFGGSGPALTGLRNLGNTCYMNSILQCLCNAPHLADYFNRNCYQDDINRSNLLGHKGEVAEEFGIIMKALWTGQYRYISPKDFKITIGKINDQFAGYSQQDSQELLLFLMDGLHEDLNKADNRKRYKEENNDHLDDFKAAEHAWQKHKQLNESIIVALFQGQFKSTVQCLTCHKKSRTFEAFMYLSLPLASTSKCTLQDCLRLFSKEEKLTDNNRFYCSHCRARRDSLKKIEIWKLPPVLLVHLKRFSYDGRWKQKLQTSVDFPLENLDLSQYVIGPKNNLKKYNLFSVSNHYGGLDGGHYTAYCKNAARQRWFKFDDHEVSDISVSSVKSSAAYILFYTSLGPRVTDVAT
Hits are given with their value. No stated cut-off is given here; in the data, active means inhibition above about 30%; inactive means the rest.

What do the screens show for `O=C(/C=C\c1ccc2c(c1)OCO2)Nc1c2c(nn1-c1ccc(Cl)cc1)CS(=O)(=O)C2`?
USP10 inh: inactive; UCHL1 inh: inactive; USP7 block: inactive; USP17 block: 57.1; OTUD3 block: 38.6; USP8 inh: inactive

How did Cc1cc(=O)[nH]c(Sc2c(-c3ccccc3)c3cc([N+](=O)[O-])ccc3[nH]c2=O)n1 do in these assays?
USP10 inh: inactive; UCHL1 inh: inactive; USP7 block: inactive; USP17 block: inactive; OTUD3 block: inactive; USP8 inh: inactive

Results for COc1ccc(/C=N/OCc2nc3c4c(ncn3n2)Oc2c(c(C)nn2-c2ccccc2)C4c2ccco2)cc1 (configuration not stated) ?
USP10 inh: inactive; UCHL1 inh: inactive; USP7 block: inactive; USP17 block: inactive; OTUD3 block: inactive; USP8 inh: inactive

What do the screens show for `N#Cc1ccc(NC(=O)COc2ccc(-n3cnnn3)cc2)cc1`?
USP10 inh: inactive; UCHL1 inh: inactive; USP7 block: inactive; USP17 block: 49; OTUD3 block: inactive; USP8 inh: inactive

What do the screens show for `Cc1cccc(-n2cnc(C(=O)NCc3ccc(F)cc3)c2)n1`?
USP10 inh: inactive; UCHL1 inh: inactive; USP7 block: inactive; USP17 block: 83; OTUD3 block: inactive; USP8 inh: 34

Results for O=C(CCCn1c(=O)c2cc(Cl)ccc2n(CC(=O)Nc2cccc(F)c2)c1=O)NCc1ccco1 ?
USP10 inh: inactive; UCHL1 inh: inactive; USP7 block: inactive; USP17 block: inactive; OTUD3 block: inactive; USP8 inh: 30

What do the screens show for `O=C(Cc1ccc(-n2c(=O)[nH]c3ccsc3c2=O)cc1)N1CCC(Cc2ccccc2)CC1`?
USP10 inh: inactive; UCHL1 inh: inactive; USP7 block: inactive; USP17 block: 47; OTUD3 block: inactive; USP8 inh: inactive

How did Cc1cc(C)n(-c2ccc(C(=O)NCc3ccc(F)cc3)cn2)n1 do in these assays?
USP10 inh: inactive; UCHL1 inh: inactive; USP7 block: inactive; USP17 block: 49; OTUD3 block: inactive; USP8 inh: inactive

How did CCOC(=O)c1cc2c(ccn2C)n1CC(=O)N(C1CCCCC1)C1CCCCC1 do in these assays?
USP10 inh: inactive; UCHL1 inh: inactive; USP7 block: inactive; USP17 block: inactive; OTUD3 block: inactive; USP8 inh: inactive

How did CCC(=O)N1c2ccccc2NC2=C(C(=O)CC(c3ccccc3OCc3ccccc3)C2)C1c1ccccc1 (configuration not stated) do in these assays?
USP10 inh: inactive; UCHL1 inh: inactive; USP7 block: inactive; USP17 block: 36; OTUD3 block: inactive; USP8 inh: inactive

Results for COc1ccc(-c2cc3nc([C@H](C)NC(=O)Cc4cc(F)ccc4F)nn3cn2)cc1 ?
USP10 inh: 37.1; UCHL1 inh: inactive; USP7 block: 46.2; USP17 block: 40.3; OTUD3 block: inactive; USP8 inh: inactive

How did Cc1cc(=O)[nH]c(NC2CCN(Cc3nnnn3Cc3ccc4c(c3)OCO4)CC2)n1 do in these assays?
USP10 inh: inactive; UCHL1 inh: inactive; USP7 block: inactive; USP17 block: inactive; OTUD3 block: inactive; USP8 inh: inactive

What do the screens show for `CN(C)c1cc(-n2cnc(C(=O)Nc3ccccc3)c2)ncn1`?
USP10 inh: inactive; UCHL1 inh: inactive; USP7 block: inactive; USP17 block: inactive; OTUD3 block: inactive; USP8 inh: inactive

What do the screens show for `Cc1nn(C)cc1C(C)NC(=O)c1cc2c(s1)CN(C1CC1)C2` (configuration not stated)?
USP10 inh: inactive; UCHL1 inh: inactive; USP7 block: inactive; USP17 block: inactive; OTUD3 block: inactive; USP8 inh: 30.6

What do the screens show for `O=C(COc1ccc(Cl)cc1)Nc1noc(-c2cccs2)n1`?
USP10 inh: inactive; UCHL1 inh: inactive; USP7 block: inactive; USP17 block: 48; OTUD3 block: inactive; USP8 inh: 85

What do the screens show for `Cn1c(SCc2nc3ccccc3c(=O)[nH]2)nc2ccccc21`?
USP10 inh: inactive; UCHL1 inh: inactive; USP7 block: inactive; USP17 block: inactive; OTUD3 block: inactive; USP8 inh: 34

What do the screens show for `C[C@]12C(=O)N(c3ccc(C(=O)NCc4ccco4)cc3)C(=O)N1CCc1c2[nH]c2ccccc12`?
USP10 inh: inactive; UCHL1 inh: inactive; USP17 block: inactive; OTUD3 block: inactive; USP8 inh: inactive

How did COc1ccccc1-n1ccn2cc(-c3ccc(C)c(C)c3)nc2c1=O do in these assays?
USP10 inh: inactive; UCHL1 inh: inactive; USP7 block: inactive; USP17 block: 31; OTUD3 block: inactive; USP8 inh: inactive

How did Cc1cc(-c2ccc(S(=O)(=O)NC3CC3)s2)on1 do in these assays?
USP10 inh: inactive; UCHL1 inh: inactive; USP7 block: inactive; USP17 block: inactive; OTUD3 block: inactive; USP8 inh: inactive

How did O=C(Cn1cc(C(=O)C(F)(F)F)c2ccccc21)N1CCc2ccccc21 do in these assays?
USP10 inh: inactive; UCHL1 inh: inactive; USP7 block: inactive; USP17 block: 52.3; OTUD3 block: inactive; USP8 inh: 68.4

Results for O=C(Cn1c(-c2nc(-c3cccc(F)c3)no2)cccc1=O)NCc1ccco1 ?
USP10 inh: 38; UCHL1 inh: inactive; USP7 block: inactive; USP17 block: 40; OTUD3 block: inactive; USP8 inh: 87

How did CN(C)C(=O)c1ccc(NC(=O)c2ccccc2C(=O)c2ccc(F)cc2)cc1 do in these assays?
USP10 inh: inactive; UCHL1 inh: inactive; USP7 block: inactive; USP17 block: inactive; OTUD3 block: inactive; USP8 inh: inactive

How did FC(F)(F)c1ccc(Nc2nnnc3ccccc23)cc1 do in these assays?
USP10 inh: 46.6; UCHL1 inh: inactive; USP7 block: 59.9; USP17 block: inactive; OTUD3 block: inactive; USP8 inh: 63.8

Results for N#Cc1c(-c2ccccc2)nc(N2CCCC2)nc1N1CCCC1 ?
USP10 inh: inactive; UCHL1 inh: inactive; USP7 block: inactive; USP17 block: inactive; OTUD3 block: inactive; USP8 inh: inactive

What do the screens show for `Cc1csc(NC(=O)c2c[nH]c3ccc(F)cc3c2=O)n1`?
USP10 inh: 46; UCHL1 inh: inactive; USP7 block: inactive; USP17 block: inactive; OTUD3 block: inactive; USP8 inh: 85

Results for Cc1ccc(C(=O)NNC(=O)CSc2nnc(Cc3ccccc3)n2Cc2ccccc2)cc1 ?
USP10 inh: inactive; UCHL1 inh: inactive; USP7 block: inactive; USP17 block: inactive; OTUD3 block: inactive; USP8 inh: inactive

What do the screens show for `Cc1nn2c(S(=O)(=O)N3CCN(c4ccccc4C)CC3)c(C)nc2s1`?
USP10 inh: inactive; UCHL1 inh: inactive; USP7 block: inactive; USP17 block: inactive; OTUD3 block: inactive; USP8 inh: inactive

What do the screens show for `CC(=O)c1cccc(NC(=O)CC(c2ccco2)n2cccc2)c1` (configuration not stated)?
USP10 inh: inactive; UCHL1 inh: inactive; USP7 block: inactive; USP17 block: inactive; OTUD3 block: inactive; USP8 inh: inactive

What do the screens show for `C[C@@]12CCc3occc3C1CCC13CC(CCC12)[C@@](O)(CO)C3` (some centres not stated)?
USP10 inh: inactive; UCHL1 inh: inactive; USP7 block: inactive; USP17 block: 47.2; OTUD3 block: inactive; USP8 inh: inactive

Results for COc1ccc(S(=O)(=O)NCc2ccc(C(=O)N(C)Cc3ccccc3)cc2)cc1 ?
USP10 inh: inactive; UCHL1 inh: inactive; USP7 block: inactive; USP17 block: inactive; OTUD3 block: inactive; USP8 inh: inactive

How did Cc1cc(O)c2c(c1)C([C@]13Cc4cc(O)c5c(c4[C@H]1C=C[C@@H](O)[C@H]3O)C(=O)c1c(O)ccc(O)c1C5=O)OC2=O (some centres not stated) do in these assays?
USP10 inh: inactive; UCHL1 inh: inactive; USP7 block: inactive; USP17 block: inactive; OTUD3 block: inactive; USP8 inh: inactive
